# Source: PubChem BioAssay (NCI)
# Compounds without any hit were thinned out: in the full panel of roughly 83,000, 20% have a hit.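 Growth was measured after 48 h exposure to one concentration of compound in 96-well plates. Values under 10 count as active.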 Values without a mark were called inactive. The source made the active and inactive calls.
# Assays:
# Experiment in all cases: NCI-60 one-dose screen, 48 h (100 = growth as untreated, 0 = no growth, -100 = all killed)
# Settings in all cases: 10 µM unless noted
# [1] = system: SK-MEL-2 melanoma
# [2] = system: EKVX NSCLC
# [3] = system: SN12C renal
# [4] = system: UO-31 renal
# [5] = system: TK-10 renal
# [6] = system: ACHN renal
# [7] = system: CAKI-1 renal
# [8] = system: A498 renal
# [9] = system: CCRF-CEM leukemia
# [10] = system: MOLT-4 leukemia
# [11] = system: SR leukemia
# [12] = system: RPMI-8226 leukemia
# [13] = system: OVCAR-5 ovarian
# [14] = system: OVCAR-4 ovarian
# [15] = system: SK-OV-3 ovarian
# [16] = system: IGROV1 ovarian
# [17] = system: OVCAR-3 ovarian
# [18] = system: HS 578T breast
# [19] = system: NCI/ADR-RES ovarian
# [20] = system: OVCAR-8 ovarian
SMILES,growth [1],growth [2],growth [3],growth [4],growth [5],growth [6],growth [7],growth [8],growth [9],growth [10],growth [11],growth [12],growth [13],growth [14],growth [15],growth [16],growth [17],growth [18],growth [19],growth [20]
COc1ccc2nc(C)cc(Sc3nc4ccccc4s3)c2c1,-99.6% (active),42.1%,40.5%,16.7%,61.4%,33.7%,-41.8% (active),40.7%,7.21% (active),-21.2% (active),-48% (active),-39.5% (active),61.2%,25.8%,80.5%,22.2%,22.2%,62.1%,29.1%,–
N/C(=N\OC(=O)c1ccccc1)C(C(=O)NOC(=O)c1ccccc1)C1CCCCC1 (stereo not drawn),121%,66.8%,89.1%,-50.5% (active),92.6%,25.6%,-55.3% (active),86.2%,30%,55.9%,4.57% (active),41.5%,92.2%,72.8%,108%,-56.2% (active),66.9%,26.7%,45.2%,–
CC1CCN(CCCCCOc2ccc3oc4ccc(Cl)cc4c(=O)c3c2)CC1,88.1%,75.1%,70.9%,63.1%,75.7%,93.8%,80.3%,78.7%,40.4%,26.6%,14.9%,35.4%,72.9%,77.3%,84.3%,70.4%,74.6%,86.5%,71.6%,–
CCCCCCCCCCCCCCCCCC(=O)OCCCCCCCCCCCCC,112%,106%,111%,95%,122%,104%,103%,105%,73%,113%,116%,–,113%,113%,114%,106%,114%,122%,–,109%
COc1ccc(-c2cc(-c3cn(-c4cccc(Cl)c4)nc3-c3ccc(OC)cc3)[nH]c(=S)n2)cc1,88.9%,90.4%,73.6%,84.7%,93.8%,80.5%,104%,69.3%,73.6%,42.4%,75.3%,50.1%,97%,75.8%,90.1%,59.4%,108%,–,99.6%,–
C=C1C(=O)O[C@H]2[C@H]1CC/C(COC(=O)NCc1ccc(Cn3c(=O)sn(CCCl)c3=O)cc1)=C\CC[C@@]1(C)O[C@@H]21,68.8%,83.6%,82.6%,79.3%,11.4%,70.3%,48.3%,98.4%,-3.67% (active),-18.8% (active),5.35% (active),2.37% (active),109%,60.6%,85.3%,47.7%,-26.2% (active),–,113%,92.1%
CCN(CC)c1ccc(/C=N/NC(=O)C[N+](C)(C)C)cc1,137%,94.2%,105%,108%,95.2%,105%,101%,92.3%,90.9%,22.1%,16.6%,92%,99.1%,–,102%,115%,110%,110%,103%,111%
Nc1nc(N)c2cc(NCc3ccc(Cl)c(Cl)c3)ccc2n1,-79.2% (active),-78.8% (active),-79.5% (active),-75.4% (active),-93.8% (active),-94.8% (active),-68.4% (active),34.2%,-49.2% (active),-55.6% (active),-53.9% (active),-42% (active),-92.5% (active),-86.9% (active),-99.7% (active),-58.8% (active),-95.3% (active),-48.6% (active),–,–
c1cn2cc(-c3ccc4ncn(C5CCCCC5)c4c3)nc(-c3ccc4c(c3)ncn4C3CCCCC3)c2n1,-65.6% (active),-13.1% (active),-54.6% (active),-85.4% (active),-59.3% (active),-58.8% (active),17.2%,-88.1% (active),4.28% (active),-30.5% (active),2.47% (active),–,-24% (active),2.84% (active),-71.9% (active),-41.9% (active),-85.2% (active),3.4% (active),1.11% (active),-24.1% (active)
Nc1c(C(=O)C[C@@H](N)CO)ccc2c1C(=O)CCO2,46.8%,97.8%,32.7%,45.5%,71.4%,45.6%,29.8%,-37.5% (active),20.6%,33.4%,30.7%,19.2%,72.8%,86.4%,–,51.4%,23.5%,110%,61.2%,35.8%
CCOC(=O)Nc1ccc2nc(Sc3ccc(Cl)cc3)sc2c1,46.8%,57.6%,40.4%,43.9%,53.1%,61.5%,19.2%,58%,20.2%,37.8%,9.2% (active),21.5%,85.9%,50.3%,22.5%,43.4%,0.656% (active),50.8%,14%,–
CCOc1cc(/C=N\NC(=O)C[N+](C)(C)C)ccc1O,115%,98.7%,109%,113%,105%,103%,95.9%,115%,98.5%,28.5%,14.3%,94%,101%,–,105%,118%,116%,117%,103%,113%
C(=Nc1ccc(-c2ccc(N=Cc3ccccc3)cc2)cc1)c1ccccc1,109%,105%,93.3%,66.6%,110%,101%,94.3%,97.9%,88.3%,83%,86.3%,103%,116%,–,103%,87.6%,111%,82.1%,101%,109%
COc1cc(C2CC(c3ccc(C)cc3)=NN2C=O)ccc1Oc1nc2c(c(=O)n(C)c(=O)n2C)n1C (stereo not drawn),121%,80.1%,52.4%,63.1%,113%,88.1%,79.2%,76.9%,83.8%,67.2%,85.7%,72.1%,102%,77.8%,124%,82.6%,105%,80.2%,63%,–
C[N+](C)(C)CC(=O)N/N=C\c1ccco1,111%,103%,106%,82.8%,95.2%,107%,98%,98.7%,100%,102%,81.2%,103%,97%,–,103%,104%,114%,99.4%,111%,102%
O=[N+]([O-])c1ccc(N=Nc2c(NNc3ccc([N+](=O)[O-])cn3)cc(S(=O)(=O)O)c3ccccc23)nc1,108%,91.1%,81.5%,52.1%,88.4%,57.4%,64.1%,77.2%,65.1%,70.9%,47.2%,90%,91.4%,–,78%,84.9%,-5.33% (active),–,79.5%,67.5%
Clc1ccc(-c2nc(-c3cccs3)no2)cc1,103%,85.4%,100%,71.3%,74.6%,101%,99.5%,108%,91.9%,96.3%,101%,95.3%,–,–,99.2%,77.1%,103%,99.5%,103%,101%
